“And” between values parts separate entries of the source, which are not always exact repeats. Equal entries are not always repeated. ± gives the standard deviation of the averaged measurements.
Legend:
DLD1 [1] = test: cell viability (CellTiter-Glo) relative to plate median (fraction of plate median); higher = more viable cells; conditions: 5 µM; treatment time 24 h; reporter: 7TFP
Summary of the method: (§1)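 Stable lentiviral TCF/Wnt firefly luciferase reporters (7TFP or TCF4/Wnt) were present in the colorectal cancer cell lines used. These cells received library compounds at a final 5 µM for 24 h, and parallel plates were read for firefly luciferase or CellTiterGlo luminescence. Each well was normalised to the plate median, and the value reported is the mean of two independent replicates.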

HCT116 = test: as above; conditions: 5 µM; treatment time 24 h; reporter: TCF4/Wnt
Summary of the method: as §1

SW480 [2] = test: as above; conditions: 5 µM; treatment time 24 h; reporter: 7TFP
Summary of the method: as §1

DLD1 [3] = test: TCF/Wnt firefly luciferase reporter signal relative to plate median (fraction of plate median); higher = higher Wnt reporter signal; conditions: 5 µM; treatment time 24 h; reporter: 7TFP
Summary of the method: as §1

SW480 [4] = test: as above; conditions: 5 µM; treatment time 24 h; reporter: 7TFP
Summary of the method: as §1

| Compound | cell viability (DLD1 [1]) | cell viability (HCT116) | cell viability (SW480 [2]) | TCF/Wnt firefly luciferase reporter signal (DLD1 [3]) | TCF/Wnt firefly luciferase reporter signal (SW480 [4]) |
| --- | --- | --- | --- | --- | --- |
| CC(=O)Nc1cc2nc3ccccc3oc-2cc1=O [N-Acetylquestiomycin A] | 0.985 ± 0.092 | 1.1 ± 0.057 | 1.06 ± 0.087 | 1.24 ± 0.12 | 1.145 ± 0.0071 |
| CCCCC(CC)CN1CN(CC(CC)CCCC)CC(C)(N)C1 (stereo not given) | 0.96 ± 0.071 | 0.988 ± 0.032 | 0.985 ± 0.0028 | 1.01 ± 0.048 | 0.997 ± 0.018 |
| N=C(N)NCCN1CCCCCCC1 | 1.03 ± 0.035 | 1.04 ± 0.11 | 1.04 ± 0.05 | 0.983 ± 0.081 | 1.115 ± 0.0071 |
| CN1CCC[C@@H]1Cc1c[nH]c2ccc(CCS(=O)(=O)c3ccccc3)cc12 | 0.943 ± 0.028 | 1.05 ± 0.12 | 0.956 ± 0.023 | 0.945 ± 0.18 | 1.04 ± 0.063 |
| NC[C@H]1CC[C@H](C(=O)O)CC1 | 0.995 ± 0.022 | 1.025 ± 0.0071 | 1.02 ± 0.014 | 0.927 ± 0.1 | 0.981 ± 0.028 |
| CC(C)=CCOc1cc2oc(=O)ccc2cc1O | 1.08 ± 0.014 | 1.19 ± 0.11 | 1.04 ± 0.028 | 1.005 ± 0.0071 | 1.07 ± 0.064 |
| CNCCCC12CCC(c3ccccc31)c1ccccc12 | 1.07 ± 0.085 | 1.085 ± 0.0071 | 1.07 ± 0.071 | 1.04 ± 0.035 | 1.1 ± 0.042 |
| COc1cc2c(cc1OC)C1(O)C(=O)c3ccc(O)c(C(=O)O)c3OC1CO2 (stereo not given) | 1.05 ± 0.035 | 1.04 ± 0.059 | 1.08 ± 0.014 | 0.9145 ± 0.005 | 0.984 ± 0.14 |
| Cc1cc(O)cc(O)c1C(=O)O | 1.03 ± 0.035 | 1.07 ± 0.1 | 1.03 ± 0.014 | 1 ± 0.05 | 0.925 ± 0.039 |
| NCCc1ccc(O)c(O)c1 | 0.922 and 1 | 1.05 and 1.1 | 0.998 and 0.98 | 1.01 and 1.02 | 0.963 and 0.967 |
| NS(=O)(=O)c1cc2c(cc1C(F)(F)F)NCNS2(=O)=O | 1.02 ± 0.17 | 1.09 ± 0.021 | 1.04 ± 0.057 | 1.12 ± 0.064 | 1.15 ± 0.092 |
| O=C(O)CCCCCCCCCCCC[C@@H]1C=CCC1 | 1 ± 0.055 | 1.03 ± 0.058 | 0.966 ± 0.1 | 1.15 ± 0.014 | 1 ± 0.096 |
| CN(C)c1ccc(O)c2c1C[C@H]1C[C@H]3[C@H](N(C)C)C(O)=C(C(N)=O)C(=O)[C@@]3(O)C(O)=C1C2=O | 0.991 ± 0.0099 | 1.03 ± 0.09 | 0.943 ± 0.048 | 1.05 ± 0.042 | 1.08 ± 0.085 |
| COc1cc2ccc(=O)oc2c(OC)c1OC | 1.05 ± 0.075 | 1.05 ± 0.064 | 1.025 ± 0.0071 | 0.993 ± 0.081 | 0.931 ± 0.045 |
| N[C@H](Cc1ccccc1)C(=O)O | 1.03 ± 0.066 | 1.07 ± 0.064 | 1.01 ± 0.078 | 1.17 ± 0.05 | 1 ± 0.15 |
| CC(=O)/N=c1/sc(S(N)(=O)=O)nn1C | 0.987 ± 0.047 | 0.909 ± 0.13 | 1.01 ± 0.053 | 0.865 ± 0.1 | 1.08 ± 0.099 |
| CCCCOc1ccc(OCCCN2CCOCC2)cc1 | 0.904 ± 0.086 | 0.976 ± 0.077 | 0.975 ± 0.011 | 0.993 ± 0.11 | 1.06 ± 0.014 |
| O=C(Oc1cccc2cccnc12)c1ccccc1 | 0.999 ± 0.044 | 0.891 ± 0.029 | 1.03 ± 0.035 | 0.856 ± 0.071 | 0.871 ± 0.025 |
| COC(=O)C[C@H]1C(C)(C)[C@@H](OC(C)=O)[C@@H]2CC3C4CC(=O)O[C@@H](c5ccoc5)[C@]4(C)CCC3[C@@]1(C)C2=O (stereo not given in full) | 1.05 ± 0.042 | 0.946 ± 0.011 | 1.015 ± 0.0071 | 0.966 ± 0.1 | 1.005 ± 0.0071 |
| CC1(C)CC2C1CCC1(C)OC2(C)CCC1O (stereo not given) | 1.045 ± 0.0071 | 1.1 ± 0.014 | 1.06 ± 0.028 | 1.02 ± 0.036 | 0.994 ± 0.094 |
| CCN(CC)CCCC(C)Nc1c2ccc(Cl)cc2nc2ccc(OC)cc12 (stereo not given) | 1.02 ± 0.014 | 0.886 ± 0.19 | 1.05 ± 0.014 | 1.11 ± 0.042 | 0.888 ± 0.036 |
| Cc1ccc(C(=O)c2ccc(CC(=O)O)n2C)cc1 | 0.981 ± 0.098 | 1.01 ± 0.023 | 1 ± 0.053 | 1.07 ± 0.05 | 1.06 ± 0.064 |
| CO[C@H]1O[C@H](CO)C(O[C@@H]2OC(C(=O)O)[C@@H](O[C@H]3O[C@H](COS(=O)(=O)O)C(O[C@@H]4OC(C(=O)O)[C@@H](O[C@H]5O[C@H](CO)C(O[C@@H]6OC(C(=O)O)[C@@H](O[C@H]7O[C@H](COS(=O)(=O)O)C(O[C@@H]8OC(C(=O)O)=C[C@H](O)C8OS(=O)(=O)O)[C@H](O)[C@H]7NC(C)=O)[C@H](O)[C@H]6O)[C@H](O)[C@H]5NC(C)=O)[C@H](O)[C@H]4O)[C@H](O)[C@H]3NC(C)=O)[C@H](O)[C@H]2O)[C@H](O)[C@H]1NC(C)=O (stereo not given in full) | 0.988 ± 0.032 | 1.05 ± 0.1 | 1.025 ± 0.0071 | 0.977 ± 0.2 | 0.98 ± 0.043 |
| CCOc1ccc2nc3cc(N)ccc3c(N)c2c1 | 1.02 ± 0.11 | 1.02 ± 0.074 | 0.999 ± 0.016 | 1.1 ± 0.085 | 0.925 ± 0.013 |
| COc1cccc(OC)c1C(=O)N[C@@H]1C(=O)N2[C@@H]1SC(C)(C)[C@@H]2C(=O)O | 1.05 ± 0.071 | 1.17 ± 0.042 | 1.07 ± 0.035 | 1.14 ± 0.21 | 1.06 ± 0.16 |
| Cc1cc(-n2c(=O)[nH]c(=O)n(C)c2=O)ccc1Oc1ccc(SC(F)(F)F)cc1 | 0.946 ± 0.052 | 1 ± 0.023 | 0.952 ± 0.016 | 0.926 ± 0.013 | 1.04 ± 0.06 |
| CC1=C(C(=O)O)N2C(=O)[C@@H](NC(=O)[C@H](N)c3ccc(O)cc3)[C@H]2SC1 | 0.977 ± 0.016 | 0.956 ± 0.063 | 0.949 ± 0.086 | 0.907 ± 0.14 | 0.918 ± 0.13 |
| O=CN(O)CCCC(NC(=O)C(CO)NC(=O)C1COC(c2ccccc2O)=N1)C(=O)NCCC(=O)NC1CCCN(O)C1=O (stereo not given) [Oxachelin] | 0.9715 ± 0.0092 | 1.07 ± 0.16 | 1.03 ± 0.059 | 1.11 ± 0.021 | 1.03 ± 0.085 |

— the supplement of paper PMC6522484
